Compound activity as filed in PubChem BioAssay.
CYP2C19 inhib: blockers of cytochrome P450 2C19 activity – biochemical, luminescence, ADME assay, primary screen; CYP2C19 Supersomes, luciferin-H EGE luminescence, 30 min; actives 21% (n = 96,000); inhibition, % at 5 µM;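 active = CYP2C19 inhibition above a set limit at 5 µM in the primary screen, cut at about 50% in these data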
Target sequence (P33261 whole entry, looked up): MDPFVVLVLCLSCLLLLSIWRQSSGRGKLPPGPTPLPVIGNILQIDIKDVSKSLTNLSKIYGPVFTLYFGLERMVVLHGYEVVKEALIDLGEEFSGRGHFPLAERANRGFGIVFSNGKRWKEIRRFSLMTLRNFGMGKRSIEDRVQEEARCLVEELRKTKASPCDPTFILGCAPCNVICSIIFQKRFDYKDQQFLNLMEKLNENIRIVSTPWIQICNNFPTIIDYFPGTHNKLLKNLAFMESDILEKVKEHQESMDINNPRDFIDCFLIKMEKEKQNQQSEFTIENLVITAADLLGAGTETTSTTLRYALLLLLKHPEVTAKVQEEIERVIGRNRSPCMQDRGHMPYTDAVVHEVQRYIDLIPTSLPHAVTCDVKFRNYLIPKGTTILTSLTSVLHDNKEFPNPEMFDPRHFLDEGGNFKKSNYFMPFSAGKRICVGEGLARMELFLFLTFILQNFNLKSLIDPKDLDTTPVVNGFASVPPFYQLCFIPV
CYP2C9 act: human CYP2C9 activators, primary screen, biochemical, luminescence; recombinant CYP2C9, luciferin-H conversion; active compounds read high; factor 1 = untreated enzyme, 0 = blocked; actives 1.4% (n = 96,000); activation factor at 5 µM;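 active = activation factor of 2 or more for CYP2C9 at a 5 µM dose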
CYP2C19 activ: human CYP2C19 activators, primary screen, biochemical, luminescence; Cytochrome P450 2C19 (Homo sapiens), P33261; 96,000 tested, under 10 active; AID 1025, 2008; activation factor at 5 µM; recombinant CYP2C19, luciferin-H EGE luminescence; active compounds read high; 0 = fully inhibited enzyme, 1 = untreated enzyme;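 active = activation factor of at least 2 at 5 µM in the primary screen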
PostGolgi yeast: phenotypic screen on post-Golgi transport, primary screen; post-Golgi transport phenotypic cell assay; actives 0.9% (n = 98,000); inhibition, % at 10 µM;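 also: yeast cells grown in 1536-well plates; yeast grown about 18 h at 30C before absorbance read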
PostGolgi ctrl: growth inhibition of yeast control strain, primary screen, counter-screen for post-Golgi transport modulator project; efflux-deficient yeast background strain, growth absorbance A615, 16 h; AID 738, 2007; inhibition, % at 10 µM; actives 5% (n = 98,000)
CYP2C9 inhib: blockers of cytochrome P450 2C9 activity – biochemical, luminescence, ADME assay, primary screen | CYP2C9 Supersomes, luciferin-H conversion | P11712 | inhibition, % at 5 µM | actives 20% (n = 96,000);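 active = blocking of liver enzyme CYP2C9 beyond about 50% at 5 µM, limit read from the data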
Hits are given with their value; i = inactive; nt = no result given. Rows were chosen to be rich in hits. Some 32% of all compounds tested hit in one or more screens of this group. Rule as the data show it, unless noted: active = inhibition above about 30%; inactive = the rest.

SMILES | CYP2C19 inhib | CYP2C9 act | CYP2C19 activ | PostGolgi yeast | PostGolgi ctrl | CYP2C9 inhib
CCC1CCCCN1Cc1ccc(OC)c(C)c1 (configuration not stated) | i | i | i | i | i | i
COc1cc(CNCc2ccccn2)ccc1OCc1c(Cl)cccc1Cl | 69 | i | i | i | i | i
CS(=O)(=O)N1CCN(c2ccccc2NC(=O)c2cccnc2)CC1 | i | i | i | i | i | i
O=C(c1cccc(COc2ccc(Cl)cc2Cl)c1)N1CCN(c2ccccn2)CC1 | 53.8 | i | i | i | 68.1 | 69.9
C/C(=C\c1ccco1)C1C(C#N)=C(N)Oc2n[nH]c(-c3ccccc3)c21 (configuration not stated) | i | i | i | i | i | i
O=C(O)CNC(=O)c1ccccc1NC(=O)c1ccco1 | i | i | i | i | i | i
CCOC(=O)NC(O)C(=O)c1cccs1 (configuration not stated) | i | i | i | i | i | i
CC(=O)Nc1cc(OC(=O)c2ccco2)cc(OC(=O)c2ccco2)c1 | i | i | i | i | i | 66
O=S(=O)(NCc1ccc(Cl)cc1)c1ccc(Cl)nc1 | 89.8 | i | i | i | i | i
CCOc1cc(CN2CCSCC2)ccc1O | i | i | i | i | i | i
CCCCC(=O)N/N=C/c1ccc(Sc2cccc3cccnc23)o1 | i | i | i | i | i | 57
C=CCSc1nc(-c2ccc3c(c2)OCO3)cc(C(F)(F)F)c1C#N | i | i | i | i | i | i
COc1cccc(C(=O)OCCN2C(=O)c3ccccc3C2=O)c1OC | 90 | i | i | i | i | i
Cc1ccc(C(=O)NCC(=O)OCC(=O)c2c(N)n(C)c(=O)n(C)c2=O)s1 | i | i | i | i | i | 58
C=CCOc1ccc2ccccc2c1CNc1ncn[nH]1 | 84 | i | i | i | i | 62
Cc1nc2ncnn2c(N2CCN(C(=O)Cc3cccs3)CC2)c1C | i | i | i | i | i | i
CCn1c(N2CCN(C(=O)Nc3ccc(F)cc3)CC2)nc2ccccc21 | i | i | i | i | i | i
O=S(=O)(NCc1ccc(Cl)cc1)c1cnc[nH]1 | 78 | i | i | i | i | 95
CCN1C(=O)CSc2ccc(C(=O)NCc3ccc(OC)cc3)cc21 | 80 | i | i | i | i | 86
O=C(c1ccccc1)N1CCn2c(nc3ccccc32)C1 | i | i | i | nt | nt | i
O=S(=O)(NCC(c1ccccc1)N1CCNCC1)c1ccc(Cl)cc1 (configuration not stated) | 60.5 | i | i | i | i | i
O=C(CN1CCN(c2ccccc2)CC1)Nc1nccs1 | 70 | i | i | i | i | 90
CC(=O)N1CCN=C1SCc1ccc(Cl)cc1 | i | i | i | i | 35 | i
Cc1ccc(S(=O)(=O)N/N=C\c2ccc([N+](=O)[O-])o2)cc1 | i | i | i | i | i | 78.6
CC(C)OC(=O)c1c(NC(=O)c2cnn3c2NC(c2ccccc2)CC3C(F)F)sc2c1CCCC2 (configuration not stated) | i | i | i | i | i | i
SMILES | CYP2C19 inhib | CYP2C9 act | CYP2C19 activ | PostGolgi yeast | PostGolgi ctrl | CYP2C9 inhib
Cc1ccnc(NS(=O)(=O)c2ccc(NS(=O)(=O)Cc3ccccc3)cc2)n1 | i | i | i | i | i | i
CN(C)c1nc(-c2ccccc2)nc(-c2ccc(Cl)cc2)c1C#N | i | i | i | i | i | i
COc1ccc(-c2cc(NCc3ccccn3)n3ncnc3n2)cc1 | i | i | i | i | i | i
COC(=O)C(C)(C(=O)OC)c1ccccc1[N+](=O)[O-] | i | i | i | i | i | i
COc1cccc(-n2c(SCC(=O)NCc3ccco3)nnc2-c2c[nH]c3ccccc23)c1 | 65.9 | i | i | i | i | 59.0
CCCCNC(=O)c1onc(CSc2ccccc2CC)c1C(=O)O | i | i | i | i | i | 72
CC(C)Cn1cnc2c(N)nc3ccccc3c21 | i | i | i | nt | nt | i
Cc1ccc(C2(C(F)(F)F)NC(=O)N3CCN=C3S2)cc1 (configuration not stated) | 76 | i | i | i | i | i
Cn1nc(CC(=O)Nc2cccc3ncccc23)c2ccccc2c1=O | i | i | i | i | i | i
CC/C(=C1/C(=O)CC(C)(C)C(C(=O)OC)C1=O)N1CCCC1 (configuration not stated) | i | i | i | i | i | i
C=CCc1ccc(OCCOCCOc2ccccc2[N+](=O)[O-])c(OC)c1 | 85.1 | i | i | i | i | 76.6
CC1CCC(NC(=O)CN2C(=O)C3CCCN3c3ncc(Cl)cc32)CC1 (configuration not stated) | i | i | i | i | i | i
COc1ccc(NC(=O)c2ccccn2)cc1 | i | i | i | i | i | i
Cc1cc(C(F)F)n2ncc(C(=O)NCc3ccccc3C(F)(F)F)c2n1 | i | i | i | i | i | i
Cc1ccccc1NC(=O)CSc1nc2cc3c(cc2cc1C)CCC3 | i | i | i | i | i | 51.6
CCOC(=O)C1CCN(Cc2ccc(OC)cc2OC)CC1 | i | i | i | i | i | i
CCn1c(=O)cc(SCC(=O)NCC2CCCO2)c2ccccc21 (configuration not stated) | i | 3.8 | i | i | i | i
CCc1cc(=O)oc2cc(OCc3nn[nH]n3)ccc12 | i | i | i | i | i | i
C=CCn1c(CSc2nc3ccccc3s2)nnc1SCC(=O)NCc1ccccc1 | i | i | i | i | i | 50.1
CCN(CC)C(=O)COc1cc(C)cc2oc(=O)cc(-c3ccccc3)c12 | i | i | i | i | i | i
O=C(Nc1cccc(O)c1)c1ccccc1 | i | i | i | i | i | i
O=C(NCCCN1CCOCC1)c1csc2c1CCCC2 | i | i | i | i | i | i
CCCNC(=S)N1CCC(NC(=O)C2CCCCC2)CC1 | i | i | i | i | i | i
CCOc1ccc(NC(=O)CS(=O)(=O)c2cn(C)c3ccccc23)cc1 | i | i | i | i | nt | i
OCc1nn2c(c1Br)NC(c1ccccc1)CC2C(F)(F)F (configuration not stated) | 71 | i | i | i | i | 74
CCOC(=O)C1C(c2ccccc2Cl)NC(=O)N(C)C1(O)C(F)(F)F (configuration not stated) | i | i | i | i | i | i
